From PubChem BioAssay (EPA / NIEHS) come the findings set out here.

Structures are written as SMILES. Inconclusive results are not listed. Active and inactive are the calls of the source. How the source made its calls: active means hit-call score of the fitted dose curve at least 0.9, where 1 is the maximum; inconclusive means response in the unintended direction; inactive means score below 0.9.

One may read the AC50 as the concentration giving half of the maximal activity seen.

The target in test [1] is human Phosphodiesterase 5 (PDE5), PDE5A (gene 8654) (UniProt O76074). Kind of test: NVS_ENZ_hPDE5: NovaScreen (NVS) Enzymatic Assay for human Phosphodiesterase 5 (PDE5) (AID 2283194). Put shortly:
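Screening began in duplicate at 25 uM, with actives taken into concentration-response. Enzyme activity of recombinant PDE5 toward its substrate was measured at 1 h by fluorescence mobility-shift detection, relative to DMSO controls.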

Test [2] concerns the target human Protein Phosphatase, Mg2+/Mn2+ Dependent 1A (PPM1A), PPM1A (gene 5494) (UniProt P35813). Kind of test: NVS_ENZ_hPPM1A: NovaScreen (NVS) Enzymatic Assay for human Protein Phosphatase, Mg2+/Mn2+ Dependent 1A (PPM1A) (AID 2283198). In outline:
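Primary screen in duplicate at 25 uM, with actives then titrated to a maximum of 50 uM. Recombinant PPM1A dephosphorylation of fluorescent substrate measured at 1 h, with substrate and product separated by mobility shift; inhibition fitted against DMSO.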

The target in test [3] is human Phosphodiesterase 4A1 (PDE4A1), PDE4A (gene 5141) (UniProt P27815). In words: NVS_ENZ_hPDE4A1: NovaScreen (NVS) Enzymatic Assay for human Phosphodiesterase 4A1 (PDE4A1) (AID 2283191). Put shortly: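 Fluorescent substrate turnover by recombinant PDE4A1 read after 1 h by mobility-shift separation. Primary duplicate screen at 25 uM; hits retested in concentration series with a 50 uM maximum, relative to DMSO.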
human Phosphodiesterase 4A1 (PDE4A1), PDE4A (gene 5141), sequence (P27815 whole entry, looked up): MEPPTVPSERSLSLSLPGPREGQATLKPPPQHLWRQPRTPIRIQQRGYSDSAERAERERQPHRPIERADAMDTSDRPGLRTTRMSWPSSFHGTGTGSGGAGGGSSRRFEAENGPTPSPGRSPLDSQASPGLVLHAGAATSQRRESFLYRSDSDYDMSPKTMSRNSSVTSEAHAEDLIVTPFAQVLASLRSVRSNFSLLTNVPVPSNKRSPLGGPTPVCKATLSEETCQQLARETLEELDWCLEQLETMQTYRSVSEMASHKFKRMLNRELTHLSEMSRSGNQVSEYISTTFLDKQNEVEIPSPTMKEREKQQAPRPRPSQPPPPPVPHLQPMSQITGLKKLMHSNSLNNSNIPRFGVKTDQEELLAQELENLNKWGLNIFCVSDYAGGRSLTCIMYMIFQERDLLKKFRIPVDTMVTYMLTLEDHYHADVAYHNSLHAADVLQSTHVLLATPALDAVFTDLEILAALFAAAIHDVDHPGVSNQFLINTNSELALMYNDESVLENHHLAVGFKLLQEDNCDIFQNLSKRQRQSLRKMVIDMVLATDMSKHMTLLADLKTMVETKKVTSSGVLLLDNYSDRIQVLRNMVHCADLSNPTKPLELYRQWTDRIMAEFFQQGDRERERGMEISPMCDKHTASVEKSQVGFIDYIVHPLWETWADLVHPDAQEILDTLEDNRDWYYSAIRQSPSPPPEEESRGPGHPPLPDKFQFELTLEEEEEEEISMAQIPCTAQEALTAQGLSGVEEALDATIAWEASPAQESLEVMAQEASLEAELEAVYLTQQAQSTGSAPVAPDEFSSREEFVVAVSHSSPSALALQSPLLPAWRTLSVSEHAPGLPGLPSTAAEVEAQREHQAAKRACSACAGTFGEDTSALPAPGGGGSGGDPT

Test [4] deals with cAMP-dependent protein kinase catalytic subunit alpha (Homo sapiens) (UniProt P17612). In words: NVS_ENZ_hPKA: NovaScreen (NVS) Enzymatic Assay for human Protein Kinase A (PKA) (AID 2283192). In outline:
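Cell-free kinase activity read by fluorescence after mobility-shift separation of substrate and product, 1 h post-dosing. Single-concentration duplicate screen (25 uM) preceded singleton concentration series (top 50 uM); loss of signal versus DMSO.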

Test [5] deals with human Phosphodiesterase 10 (PDE10), PDE10A (gene 10846) (UniProt Q9Y233). In words: NVS_ENZ_hPDE10: NovaScreen (NVS) Enzymatic Assay for human Phosphodiesterase 10 (PDE10) (AID 2283195). In outline: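 Readout is fluorescence intensity following electrophoretic mobility-shift separation, 1 h after dosing of isolated PDE10A protein. Hits meeting a preset threshold at 25 uM went to concentration series (max 50 uM), analysed relative to DMSO.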
human Phosphodiesterase 10 (PDE10), PDE10A (gene 10846), sequence (Q9Y233 whole entry, looked up): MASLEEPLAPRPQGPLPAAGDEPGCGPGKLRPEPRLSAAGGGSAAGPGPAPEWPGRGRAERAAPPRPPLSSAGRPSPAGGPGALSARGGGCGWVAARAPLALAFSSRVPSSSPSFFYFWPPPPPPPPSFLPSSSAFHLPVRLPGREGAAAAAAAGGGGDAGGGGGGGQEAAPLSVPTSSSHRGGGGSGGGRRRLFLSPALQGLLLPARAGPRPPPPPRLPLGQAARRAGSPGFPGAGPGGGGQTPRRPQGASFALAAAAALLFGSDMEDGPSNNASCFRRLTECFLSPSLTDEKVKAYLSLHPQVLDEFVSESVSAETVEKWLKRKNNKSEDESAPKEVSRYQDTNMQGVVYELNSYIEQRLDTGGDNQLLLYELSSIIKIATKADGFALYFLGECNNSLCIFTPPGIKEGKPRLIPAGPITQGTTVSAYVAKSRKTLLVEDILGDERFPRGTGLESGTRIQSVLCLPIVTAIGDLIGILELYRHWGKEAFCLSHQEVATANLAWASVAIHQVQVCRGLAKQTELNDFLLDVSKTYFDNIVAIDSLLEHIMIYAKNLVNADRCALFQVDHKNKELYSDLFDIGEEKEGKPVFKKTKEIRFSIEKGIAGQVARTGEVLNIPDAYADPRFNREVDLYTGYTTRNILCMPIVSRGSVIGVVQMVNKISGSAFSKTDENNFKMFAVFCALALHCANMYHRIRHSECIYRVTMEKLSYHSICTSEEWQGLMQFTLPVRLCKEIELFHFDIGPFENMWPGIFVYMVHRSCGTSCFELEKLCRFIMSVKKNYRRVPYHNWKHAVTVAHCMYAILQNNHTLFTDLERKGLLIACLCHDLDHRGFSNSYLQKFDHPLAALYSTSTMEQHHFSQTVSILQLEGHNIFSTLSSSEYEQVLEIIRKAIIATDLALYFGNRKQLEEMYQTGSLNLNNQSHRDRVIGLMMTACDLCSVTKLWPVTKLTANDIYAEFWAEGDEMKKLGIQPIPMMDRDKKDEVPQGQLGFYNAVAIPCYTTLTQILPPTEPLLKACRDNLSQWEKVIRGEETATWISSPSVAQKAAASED

In test [6] the target is human Matrix Metalloproteinase-9 (MMP9), MMP9 (gene 4318) (UniProt P14780). In words: NVS_ENZ_hMMP9: NovaScreen (NVS) Enzymatic Assay for human Matrix Metalloproteinase-9 (MMP9) (AID 2283190).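 Further: cell-free recombinant MMP9 protease activity read by fluorescent substrate signal; active means inhibition seen as loss of fluorescence signal versus DMSO.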 In outline:
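Extracted enzyme, fluorescent substrate, 1 h post-dose read. Single conc 25 uM in duplicate, then concentration series for actives. Activity = signal loss relative to DMSO negative control.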

In test [7] the target is Tyrosine-protein phosphatase non-receptor type 14 (Homo sapiens) (UniProt Q15678). Kind of test: NVS_ENZ_hPTPN14: NovaScreen (NVS) Enzymatic Assay for human Protein Tyrosine Phosphatase Non-receptor Type 14 (PTPN14) (AID 2283206). In outline:
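Fluorescent substrate turnover by recombinant human PTPN14 was measured 0.5 h after compound addition, with substrate and product separated by mobility shift. Single-point screening at 25 uM, then concentration-response up to 50 uM for chemicals meeting threshold (e.g., 30% inhibition).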

The target of test [8] is Serine/threonine-protein phosphatase PP1-alpha catalytic subunit (Homo sapiens) (UniProt P62136). Kind of test: NVS_ENZ_hPPP1CA: NovaScreen (NVS) Enzymatic Assay for human Protein Phosphatase 1 Aatalytic subunit Alpha (PPP1CA) (AID 2283200). In outline:
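Chemicals were first screened in duplicate at 25 uM, and those passing threshold (e.g. 30% inhibition) were run as concentration series to 50 uM. Cell-free recombinant protein, 1.33 h read, fluorescent substrate/product mobility-shift detection, normalised to DMSO.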

Test [9] has as its target human Protein Tyrosine Phosphatase Non-receptor Type 1 (PTPN1), PTPN1 (gene 5770) (UniProt P18031). In words: NVS_ENZ_hPTPN1: NovaScreen (NVS) Enzymatic Assay for human Protein Tyrosine Phosphatase Non-receptor Type 1 (PTPN1) (AID 2283201). Put shortly: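 Chemicals were first tested in duplicate at 25 uM, and those passing threshold went on to singleton concentration series topping at 50 uM. Recombinant enzyme, specific substrate, product separated by mobility shift, fluorescence read at 1.33 h; activity loss relative to DMSO.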

The target in test [10] is human Protein Tyrosine Phosphatase Non-receptor Type 4 (PTPN4), PTPN4 (gene 5775) (UniProt P29074). In words: NVS_ENZ_hPTPN4: NovaScreen (NVS) Enzymatic Assay for human Protein Tyrosine Phosphatase Non-receptor Type 4 (PTPN4) (AID 2283208). Put shortly:
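Screened in duplicate at 25 uM, with hits then titrated to a top concentration of 50 uM. Recombinant Sf9-derived PTPN4 turnover was read by fluorescence with electrophoretic separation, 1.33 h after compound addition. DMSO served as baseline.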

The target of test [11] is human Rho Associated Coiled-coil Containing Protein Kinase 1 (ROCK1), ROCK1 (gene 6093) (UniProt Q13464). Kind of test: NVS_ENZ_hROCK1: NovaScreen (NVS) Enzymatic Assay for human Rho Associated Coiled-coil Containing Protein Kinase 1 (ROCK1) (AID 2283214). Put shortly: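 Compounds first run in duplicate at 25 uM against recombinant human ROCK1, then followed in concentration series. Kinase activity was read 1 h post-dosing by fluorescence with mobility-shift separation, as signal loss relative to DMSO.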

Test [12] addresses human Phosphoinositide 3-kinase alpha (PI3Ka), PIK3CA (gene 5290) (UniProt P42336). Kind of test: NVS_ENZ_hPI3Ka: NovaScreen (NVS) Enzymatic Assay for human Phosphoinositide 3-kinase alpha (PI3Ka) (AID 2283196). In outline: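 Fluorescence/mobility-shift readout of substrate conversion by recombinant enzyme, 1 h post-dosing. Primary screen in duplicate at 25 uM; actives (e.g. ≥30% inhibition) retested in singleton concentration-response, top concentration 50 uM.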

The target in test [13] is Tyrosine-protein phosphatase non-receptor type 12 (Homo sapiens) (UniProt Q05209). Kind of test: NVS_ENZ_hPTPN12: NovaScreen (NVS) Enzymatic Assay for human Protein Tyrosine Phosphatase Non-receptor Type 12 (PTPN12) (AID 2283204). Put shortly: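 Single-concentration duplicates (25 uM) preceded singleton concentration-response up to 50 uM for chemicals passing threshold. Cell-free recombinant PTPN12 activity was read 1.33 h after dosing via fluorescence after mobility-shift separation; loss of signal versus DMSO.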

The target of test [14] is Tyrosine-protein phosphatase non-receptor type 13 (Homo sapiens) (UniProt Q12923). Kind of test: NVS_ENZ_hPTPN13: NovaScreen (NVS) Enzymatic Assay for human Protein Tyrosine Phosphatase Non-receptor Type 13 (PTPN13) (AID 2283205). Put shortly:
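Screened first at a single 25 uM in duplicate; compounds passing the threshold (e.g. 30% inhibition) were rerun in concentration series, top 50 uM. Recombinant enzyme, fluorescent substrate, mobility-shift separation, 0.5 h read. Data fitted as inhibition relative to DMSO.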

Test [15] concerns the target human Protein Tyrosine Phosphatase Non-receptor Type 9 (PTPN9), PTPN9 (gene 5780) (UniProt P43378). In words: NVS_ENZ_hPTPN9: NovaScreen (NVS) Enzymatic Assay for human Protein Tyrosine Phosphatase Non-receptor Type 9 (PTPN9) (AID 2283209). In outline: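 Sf9-expressed enzyme in a cell-free assay, fluorescence read 1.33 h after dosing with mobility-shift separation of substrate and product. Tested at 25 uM in duplicate, then up to 50 uM; signal loss versus DMSO.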

In test [16] the target is human Protein Tyrosine Phosphatase Receptor Type B (PTPRB), PTPRB (gene 5787) (UniProt P23467). Kind of test: NVS_ENZ_hPTPRB: NovaScreen (NVS) Enzymatic Assay for human Protein Tyrosine Phosphatase Receptor Type B (PTPRB) (AID 2283211). In outline: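 Recombinant human PTPRB with a fluorescent substrate, product separated by electrophoretic mobility shift; read 1 h after dosing. Primary screen in duplicate at 25 uM; actives then retested in concentration series; loss of signal versus DMSO.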

Test [17] concerns the target human Protein Tyrosine Phosphatase Receptor Type F (PTPRF), PTPRF (gene 5792) (UniProt P10586). Kind of test: NVS_ENZ_hPTPRF: NovaScreen (NVS) Enzymatic Assay for human Protein Tyrosine Phosphatase Receptor Type F (PTPRF) (AID 2283213). In outline: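 Cell-free fluorescence enzyme assay with recombinant protein and substrate; product separated by electrophoretic mobility shift. Read 1 h after dosing, single 25 uM duplicate screen, then concentration-response up to 50 uM; loss of signal vs DMSO.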

human Matrix Metalloproteinase-9 (MMP9), MMP9 (gene 4318), sequence (P14780 whole entry, looked up): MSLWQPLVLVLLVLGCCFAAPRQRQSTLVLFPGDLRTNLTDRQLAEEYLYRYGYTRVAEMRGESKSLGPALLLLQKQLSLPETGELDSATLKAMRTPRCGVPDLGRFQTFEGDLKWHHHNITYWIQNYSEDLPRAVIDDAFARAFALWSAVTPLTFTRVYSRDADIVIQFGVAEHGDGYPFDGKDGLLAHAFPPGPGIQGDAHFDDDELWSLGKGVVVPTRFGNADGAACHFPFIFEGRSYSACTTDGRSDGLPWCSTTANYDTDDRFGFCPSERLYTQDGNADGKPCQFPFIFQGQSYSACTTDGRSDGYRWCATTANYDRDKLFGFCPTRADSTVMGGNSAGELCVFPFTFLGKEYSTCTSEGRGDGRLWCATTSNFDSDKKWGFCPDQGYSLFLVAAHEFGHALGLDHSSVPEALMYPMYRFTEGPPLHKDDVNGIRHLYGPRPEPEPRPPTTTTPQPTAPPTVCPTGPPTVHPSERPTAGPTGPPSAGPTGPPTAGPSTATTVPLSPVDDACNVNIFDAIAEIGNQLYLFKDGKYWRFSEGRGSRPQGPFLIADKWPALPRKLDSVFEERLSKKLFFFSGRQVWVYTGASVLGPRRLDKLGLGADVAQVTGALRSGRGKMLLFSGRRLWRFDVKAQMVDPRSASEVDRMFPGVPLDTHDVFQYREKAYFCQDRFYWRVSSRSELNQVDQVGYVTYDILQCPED
Serine/threonine-protein phosphatase PP1-alpha catalytic subunit (Homo sapiens), sequence (P62136 whole entry, looked up): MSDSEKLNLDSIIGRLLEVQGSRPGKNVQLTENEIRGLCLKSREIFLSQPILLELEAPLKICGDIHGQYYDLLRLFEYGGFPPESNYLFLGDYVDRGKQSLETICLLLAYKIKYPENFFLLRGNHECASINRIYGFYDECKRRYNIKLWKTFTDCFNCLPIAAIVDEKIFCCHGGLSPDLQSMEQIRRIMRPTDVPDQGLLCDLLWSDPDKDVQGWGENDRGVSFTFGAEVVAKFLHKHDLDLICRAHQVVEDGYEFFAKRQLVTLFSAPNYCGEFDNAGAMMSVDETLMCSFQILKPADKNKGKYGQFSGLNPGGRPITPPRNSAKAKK
human Protein Tyrosine Phosphatase Non-receptor Type 1 (PTPN1), PTPN1 (gene 5770), sequence (P18031 whole entry, looked up): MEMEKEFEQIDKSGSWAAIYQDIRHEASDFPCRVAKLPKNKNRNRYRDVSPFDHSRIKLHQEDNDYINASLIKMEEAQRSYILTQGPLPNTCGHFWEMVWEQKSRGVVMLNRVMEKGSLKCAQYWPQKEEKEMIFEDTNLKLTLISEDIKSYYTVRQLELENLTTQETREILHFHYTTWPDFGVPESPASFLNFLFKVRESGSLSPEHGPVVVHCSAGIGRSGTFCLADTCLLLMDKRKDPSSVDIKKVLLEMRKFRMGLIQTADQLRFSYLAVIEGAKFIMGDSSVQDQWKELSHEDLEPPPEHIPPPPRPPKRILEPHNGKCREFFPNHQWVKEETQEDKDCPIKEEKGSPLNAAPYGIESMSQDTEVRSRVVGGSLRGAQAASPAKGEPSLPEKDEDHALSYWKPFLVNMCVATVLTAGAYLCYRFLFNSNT
human Phosphoinositide 3-kinase alpha (PI3Ka), PIK3CA (gene 5290), sequence (P42336 whole entry, looked up): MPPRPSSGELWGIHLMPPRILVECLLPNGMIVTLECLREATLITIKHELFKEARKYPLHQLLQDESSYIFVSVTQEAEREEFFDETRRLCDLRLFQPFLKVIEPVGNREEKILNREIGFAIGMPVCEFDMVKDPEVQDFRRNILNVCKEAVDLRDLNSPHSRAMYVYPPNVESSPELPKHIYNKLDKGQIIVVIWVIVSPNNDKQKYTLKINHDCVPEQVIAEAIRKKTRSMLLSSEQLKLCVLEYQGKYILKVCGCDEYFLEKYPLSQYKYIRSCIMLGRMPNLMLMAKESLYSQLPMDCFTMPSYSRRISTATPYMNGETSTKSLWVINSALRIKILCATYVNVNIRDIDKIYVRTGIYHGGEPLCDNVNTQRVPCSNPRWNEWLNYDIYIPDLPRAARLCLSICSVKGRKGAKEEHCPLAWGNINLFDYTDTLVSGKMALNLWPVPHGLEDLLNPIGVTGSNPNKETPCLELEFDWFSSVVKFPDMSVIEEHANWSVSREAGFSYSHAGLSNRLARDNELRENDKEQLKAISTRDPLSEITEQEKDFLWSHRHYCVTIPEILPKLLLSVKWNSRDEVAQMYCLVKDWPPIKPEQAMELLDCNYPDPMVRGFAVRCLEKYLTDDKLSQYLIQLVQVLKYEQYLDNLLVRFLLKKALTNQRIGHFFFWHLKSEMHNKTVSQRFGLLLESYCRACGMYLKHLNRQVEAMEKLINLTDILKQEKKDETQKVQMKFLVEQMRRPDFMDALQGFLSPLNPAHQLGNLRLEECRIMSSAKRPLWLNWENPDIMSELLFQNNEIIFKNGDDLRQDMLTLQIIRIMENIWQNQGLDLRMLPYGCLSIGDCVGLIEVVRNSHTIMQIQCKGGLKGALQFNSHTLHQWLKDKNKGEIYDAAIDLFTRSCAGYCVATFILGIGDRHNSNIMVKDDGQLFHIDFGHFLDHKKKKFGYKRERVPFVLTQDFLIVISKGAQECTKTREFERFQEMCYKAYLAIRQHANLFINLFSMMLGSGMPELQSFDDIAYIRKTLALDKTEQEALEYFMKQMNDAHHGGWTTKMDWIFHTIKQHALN
human Protein Phosphatase, Mg2+/Mn2+ Dependent 1A (PPM1A), PPM1A (gene 5494), sequence (P35813 whole entry, looked up): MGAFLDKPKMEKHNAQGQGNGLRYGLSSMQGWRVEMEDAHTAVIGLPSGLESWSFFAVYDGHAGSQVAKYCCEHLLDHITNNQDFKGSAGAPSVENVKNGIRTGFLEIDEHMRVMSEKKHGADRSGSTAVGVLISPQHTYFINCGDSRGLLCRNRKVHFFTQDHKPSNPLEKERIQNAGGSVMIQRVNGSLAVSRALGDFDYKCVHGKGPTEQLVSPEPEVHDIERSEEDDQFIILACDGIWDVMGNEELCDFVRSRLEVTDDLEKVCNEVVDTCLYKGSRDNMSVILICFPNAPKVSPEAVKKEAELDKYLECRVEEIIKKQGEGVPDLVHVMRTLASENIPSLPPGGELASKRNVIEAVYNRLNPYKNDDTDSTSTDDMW

Turning to `CCCCCCC(=O)O`, the result in test [1] and in [2] was inactive.
With `O=C(O)Cc1cc(I)c(Oc2cc(I)c(O)c(I)c2)c(I)c1`, the values for the concentration at half-maximal activity (AC50) in [3], in test [1] and in [5] were 0.0269 µM (active), 9.05 µM (active) and 8.91 µM (active), respectively. Also, the compound was classed as inactive in test [4].
In the case of `Cc1oc(-c2ccccc2)nc1CCOc1ccc(C[C@H](Nc2ccccc2C(=O)c2ccccc2)C(=O)O)cc1`, the AC50 in test [6] was 11.9 µM (active).
Turning to `CC(=O)CC(C)(C)O`, the call in test [7] was inactive.
On to `CC(C)(C)c1cccc(C(C)(C)C)c1O`, for which the call in [8] was inactive.
As to `CCCCOCCO`, the compound was classed as inactive in test [8].
As for `CCCCCCCC(=O)O`, the outcome in test [4], in [1] and in [9] was inactive.
Take `CC(O)CO` (configuration not stated): in test [1], the result was inactive.
Turning to `CCC(=C(c1ccc(O)cc1)c1ccc(OCCN(C)C)cc1)c1ccccc1`, the compound was called inactive in test [9].
Regarding `CN1CCC[C@H]1c1cccnc1`, the call in [8] and in test [10] was inactive.
On to `CCc1nn(C2CCCCC2)c2cc(C3(C#N)CCC(C(=O)O)CC3)ccc12` (configuration not stated), for which the AC50 in test [3] was 0.00229 µM (active). Moreover, the compound was called inactive in [1] and in test [5].
Regarding `c1ccc2c(c1)ccc1ccccc12`, the outcome in test [11] was inactive.
In the case of `COCC(C)OCC(C)O` (configuration not stated), the compound was classed as inactive in test [12], in test [13], in [14], in [10], in [15] and in test [16].
Turning to `OCCC(F)(F)C(F)(F)C(F)(F)C(F)(F)C(F)(F)C(F)(F)F`, the outcome in test [1] was inactive.
Consider `CCCOC(=O)c1ccc(O)cc1`, for which, in test [8], the result was inactive.
`COC(=O)CCCCC(=O)OC`: the compound was classed as inactive in test [1] and in test [2].
In the case of `CCCCCCCCCCCCCC[N+](C)(C)C`, the call in test [6] and in test [5] was inactive. Further, the AC50 in [12] was 8.66 µM (active).
Consider `c1ccc2cc3c(ccc4ccccc43)cc2c1`, for which the result in [3] was inactive.
For `CCN(CC)CCNc1ccc(CNC=O)c2sc3ccc(OC)cc3c(=O)c12`, the call in test [6], in [8], in test [14] and in test [17] was inactive. In addition, the AC50 in test [3] is 11.8 µM (active); in test [1], 6.82 µM (active); in test [5], 2.06 µM (active).
